Results filed as inconclusive are left out. Where a call stands in place of a potency, no number is given. Values without a mark were called inactive. Activity calls are given as the source filed them. Calls come from the whole dose curve; as a rule, active = well fitted inhibition curve with a large enough effect; inconclusive = small, poorly fitted or top-dose-only effect; inactive = flat fitted curve, though single readings scatter.

This assay has as its target Aldehyde dehydrogenase, mitochondrial (Homo sapiens) (UniProt P05091). Nature of the assay: qHTS for Inhibitors of the Aldehyde Dehydrogenase Family (ALDH2) Primary screen (AID 2061308). Note: nearly all actives have a fitted effect of over 55% in size. The conditions noted are these: ALDH2 enzyme inhibition qHTS, 1536-well; series mostly up to 56 µM.
For `COC1/C=C/C(C)(O)C(SCC(N)C(=O)O)CC(=O)OC(C)C(C)CC/C=C/1C` (stereo not given), the Potency entry was “inactive”. Turning to `CC(=O)N[C@H]1[C@H](O[C@H]2CC[C@]3(C)C4CC=C5[C@@H]6CC(C)(C)CC[C@]6(C(=O)O)[C@H](O)C[C@@]5(C)[C@]4(C)CC[C@H]3C2(C)C)O[C@H](CO)[C@@H](O)[C@@H]1O` (stereo not given in full), the Potency result was “inactive”.

With `CC(=O)OC(CSC1CCC(=O)OC(C)CCC(=O)C1)C(=O)O` (stereo not given), the Potency result was “inactive”.

On to `C[C@@H]1O[C@@H](O[C@@H]2[C@@H](O)[C@H](O[C@H]3[C@H](O[C@H]4CC[C@@]5(C)C(CC[C@]6(C)C5CC=C5[C@@H]7CC(C)(C)CC[C@]7(C(=O)O[C@@H]7O[C@H](CO)[C@@H](O)[C@H](O)[C@H]7O[C@@H]7O[C@@H](C)[C@H](O[C@@H]8O[C@@H](C)[C@H](O)[C@@H](O)[C@H]8O)[C@@H](O)[C@H]7O)CC[C@]56C)[C@@]4(C)CO)O[C@H](C(=O)O)[C@@H](O)[C@@H]3O)O[C@H](CO)[C@H]2O)[C@H](O)[C@H](O)[C@H]1O` (stereo not given in full), for which the activity change, negative = inhibition was 7.29% [at 11.2 µM].

Turning to `C=CC/C=C\C/C=C\CCCCCCCc1cccc(O)c1C(=O)O`, the Potency entry is “inactive”. Regarding `COc1ccccc1NC(=O)OCC1CCN(C(=O)OC(C)(C)C)CC1`, the Potency result was “inactive”. For the compound `C=C1CC/C=C(/CO)C(=O)C[C@@H]2[C@@H]1C[C@@]2(C)COC(C)=O`, the Potency entry is “inactive”. As to `C[C@@H]1CC[C@]2(C)C3(C)CC[C@@]2(OC3=O)[C@@]12C[C@H](c1ccoc1)OC2=O`, the Potency entry is “inactive”. Regarding `Clc1ccc(CN[C@H]2CCN(c3ncc(Br)cn3)C2)c(Cl)c1`, the Potency entry is “inactive”. As to `CC1(C)CC[C@]2(C(=O)O)CC[C@]3(C)C(=CCC4[C@@]5(C)C[C@H](O)[C@H](O[C@@H]6O[C@H](CO)[C@@H](O)[C@H](O)[C@H]6O)[C@@](C)(CO)C5[C@H](O)C[C@]43C)[C@@H]2C1` (stereo not given in full), the Potency result is “inactive”.

Take `CC(=O)OC1C(O)CC2(C)C(CCC(C)C23Cc2c(O)cc(CO)c(C=O)c2O3)C1(C)C` (stereo not given): the Potency entry is “inactive”. In the case of `COc1ccc(CCO[C@@H]2O[C@H](CO[C@@H]3OC[C@H](O)[C@H](O)[C@H]3O)[C@@H](O)[C@H](O)[C@H]2O)cc1`, the Potency result is “inactive”. With `Cn1ncnc1[C@@H]1c2n[nH]c(=O)c3cc(F)cc(c23)N[C@H]1c1ccc(F)cc1`, the Potency entry was “inactive”. `C[C@H](CN1CCCC1)C(=O)c1ccc(C(F)(F)F)cc1`: the Potency result is “inactive”. For the compound `CC1=C(CC/C(C)=C/C(=O)O)[C@@]2(C)CCCC(C)(C)C2CC1=O` (stereo not given in full), the Potency result was “inactive”. On to `CC(=O)O[C@@H]1[C@H](O)[C@@H](O[C@@H]2O[C@@H](C)[C@H](O[C@@H]3OC[C@@H](O)[C@H](O[C@@H]4OC[C@@H](O)[C@H](O)[C@H]4O)[C@H]3O)[C@@H](O[C@@H]3O[C@H](CO)[C@@H](O)[C@H](O)[C@H]3O)[C@H]2O)[C@H](OC(=O)[C@]23CCC(C)(C)C[C@H]2C2=CCC4[C@@]5(C)CC[C@H](O[C@@H]6O[C@H](C(=O)O)[C@@H](O)[C@H](O[C@@H]7OC[C@@H](O)[C@H](O)[C@H]7O)[C@H]6O[C@@H]6O[C@H](CO)[C@H](O)[C@H](O)[C@H]6O)[C@@](C)(C=O)C5CC[C@@]4(C)[C@]2(C)CC3)O[C@@H]1C` (stereo not given in full), for which the activity change, negative = inhibition is 5.14% [at 11.2 µM]. For the compound `C=C1CCC2C(C)(C)C(O)CCC2(C)C1CCC(C)CCOC(=O)CCC(=O)O` (stereo not given), the Potency result was “inactive”.

In the case of `C/C(=C\CC[C@@H](C)[C@H]1CC(O)[C@@]2(C)C3CC[C@H]4C(C)(C)[C@@H](OC5OCC(O)C(O)C5OC5OC(CO)C(O)C(O)C5O)CC[C@@]45C[C@@]35CC(O)[C@]12C)C(=O)O` (stereo not given in full), the Potency result was “inactive”.

As to `C/C=C/[C@@H]1C=C[C@@H]2C[C@H](C)CC[C@H]2[C@]1(C)/C(O)=C1/C(=O)[C@@H](CO)N(C)C1=O`, the Potency entry was “inactive”.

For `CCOc1cc(CNC2CCCC2)cc(Cl)c1OCc1ccc(Cl)cc1`, the Potency result was “inactive”. Take `C[C@]12CCC[C@](C)(C(=O)O)C1CCC13C=C(CO)C(CCC12)C3` (stereo not given in full): the Potency result was “inactive”. For the compound `Cc1ccc(OC[C@H](O)[C@H](C)NC(C)C)c2c1CCC2`, the Potency entry is “inactive”.

Regarding `O=C1NCc2nc3ccccc3c(=O)n2C1Cc1c[nH]c2ccccc12` (stereo not given), the Potency entry is “inactive”. For the compound `CC(C)=CCC[C@](C)(O)[C@H]1CC[C@]2(C)[C@@H]1[C@H](O)CC1[C@@]3(C)CC[C@H](O)C(C)(C)[C@@H]3[C@@H](O[C@@H]3O[C@H](CO)[C@@H](O)[C@H](O)[C@H]3O[C@@H]3O[C@H](CO)[C@@H](O)[C@H](O)[C@H]3O)C[C@]12C` (stereo not given in full), the Potency entry is “inactive”. As for `C[C@@H]1CC[C@]2(C(=O)O[C@@H]3O[C@H](CO)[C@@H](O)[C@H](O)[C@H]3O)CC[C@]3(C)C(=CCC4[C@@]5(C)C[C@@H](O)[C@H](O)C(C)(C)C5CC[C@]43C)C2[C@]1(C)O` (stereo not given in full), the Potency result is “inactive”. On the same count and under the same terms, the result for `CC1(C)CC[C@]2(C(=O)O)CC[C@]3(C)C(=CCC4[C@@]5(C)CC[C@H](O[C@@H]6O[C@H](C(=O)O)[C@@H](O[C@@H]7OC[C@@H](O)[C@H](O)[C@H]7O)[C@H](O)[C@H]6O)C(C)(C)C5CC[C@]43C)C2C1O` (stereo not given in full) reads “inactive”; that for `COC1OC(OC)C(O)(CCC2(C)C(C)CCC3(C)C2CC(O)C(O)C32CO2)C1O` (stereo not given), “inactive”; that for `C[C@]12CC[C@@H]3c4ccc(O[C@@H]5O[C@H](C(=O)O)[C@@H](O)[C@H](O)[C@H]5O)cc4CC[C@H]3[C@@H]1CCC2=O`, “inactive”. As for `C[C@@H]1C[C@H]2[C@@H]3CCC4=CC(=O)C=C[C@]4(C)[C@@]3(F)[C@@H](O)C[C@]2(C)[C@@]1(O)C(=O)COP(=O)(O)O`, the Potency result was “inactive”. On the same count and under the same terms, then `COc1cc(/C=C/C(=O)OC2[C@H](O)CC(O)(C(=O)O)C[C@H]2O)ccc1O` (stereo not given in full), with “inactive”.
